# Test results as given in PubChem BioAssay (NCATS).
# Records with an inconclusive call do not appear. Entries that show only a call come without a potency. Values without a mark were called inactive. Activity calls are given as the source filed them. Unless noted, the call rests on the fitted dose curve; in most records, active means well fitted curve in the direction sought with a large enough effect in the repeat runs; inconclusive means weak or mixed curves; inactive means no such curve, though single readings can be large; an effect the other way counts as inactive or inconclusive.
# What was measured:
# [1] = Primary qHTS for small molecule stabilizers of the endoplasmic reticulum resident proteome: Secreted ER Calcium Modulated Protein (SERCaMP) assay (AID 1508630; active means well fitted curve in the direction sought with a large enough effect; an effect the other way counts as inactive or inconclusive)
# How it was run: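 The SH-SY5Y reporter protocol was run at 3 concentrations up to 38.3 uM (primary) or 11 concentrations (follow-up): 16 h compound, 100 nM thapsigargin for 4 h, then extracellular luciferase luminescence.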
# [2] = A High-Content qHTS Against Drug Library for the Identification of Small Molecules that Inhibit DYT1 Early Onset Primary Dystonia-Associated Cell Pathology (AID 1645839; calls by dose curve; further: series mostly up to about 46 µM)
# How it was run: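 High-content imaging quantified EGFP-TorsinA mislocalization in HEK293-derived cells inducibly expressing DYT1 mutant torsinA, after 48 h exposure to compound given together with tetracycline induction. Cell count served as a toxicity channel alongside %pathology.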
# [3] = molecular target: Cytochrome P450 2D6 (Homo sapiens) (UniProt P10635); test: Cytochrome P450 family 2 subfamily D member 6 (CYP2D6) small molecule antagonists: luciferase biochemical (cell-free) qHTS assay (AID 1645840); further: nearly all actives have a fitted effect of over 55% in size; further: potency means the concentration at half of the fitted maximal effect; on activity change, negative = inhibition: series mostly up to about 57 µM
# How it was run: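 P450-Glo CYP2D6 system: proluciferin substrate converted by enzyme to luciferin, read by luminescence proportional to activity. Enzyme-substrate mix with compound 10 min at room temperature, then NADPH regeneration 1 h before detection reagent.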
# [4] = molecular target: Cytochrome P450 2C9 (Homo sapiens) (UniProt P11712); test: Cytochrome P450 family 2 subfamily C member 9 (CYP2C9) small molecule antagonists: luciferase biochemical (cell-free) qHTS assay (AID 1645842); further: nearly all actives have a fitted effect of over 55% in size; further: potency means the concentration at half of the fitted maximal effect; on activity change, negative = inhibition: series mostly up to about 57 µM
# How it was run: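 P450-Glo CYP2C9 system: proluciferin substrate with enzyme in mix containing 0.4% BSA, 10 min at room temperature, then NADPH regeneration solution added and incubated 1 h at 37C. Detection reagent stopped reaction; luminescence read after 20 min as RLU.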
# Chain of Cytochrome P450 2D6 (Homo sapiens) (P10635 whole entry, looked up): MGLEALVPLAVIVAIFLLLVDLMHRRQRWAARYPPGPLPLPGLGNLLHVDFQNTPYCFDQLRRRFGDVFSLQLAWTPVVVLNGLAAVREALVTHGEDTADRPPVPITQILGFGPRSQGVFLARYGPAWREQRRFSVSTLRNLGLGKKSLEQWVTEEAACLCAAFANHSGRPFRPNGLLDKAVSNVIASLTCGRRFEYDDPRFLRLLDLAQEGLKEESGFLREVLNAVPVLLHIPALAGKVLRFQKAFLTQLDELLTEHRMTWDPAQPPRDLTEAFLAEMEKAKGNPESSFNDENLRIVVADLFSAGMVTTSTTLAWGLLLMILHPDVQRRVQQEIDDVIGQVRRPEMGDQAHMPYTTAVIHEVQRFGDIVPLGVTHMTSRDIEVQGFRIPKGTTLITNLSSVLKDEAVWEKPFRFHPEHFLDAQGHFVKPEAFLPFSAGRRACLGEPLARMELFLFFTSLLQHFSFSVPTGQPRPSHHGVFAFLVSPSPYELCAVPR
# Chain of Cytochrome P450 2C9 (Homo sapiens) (P11712 whole entry, looked up): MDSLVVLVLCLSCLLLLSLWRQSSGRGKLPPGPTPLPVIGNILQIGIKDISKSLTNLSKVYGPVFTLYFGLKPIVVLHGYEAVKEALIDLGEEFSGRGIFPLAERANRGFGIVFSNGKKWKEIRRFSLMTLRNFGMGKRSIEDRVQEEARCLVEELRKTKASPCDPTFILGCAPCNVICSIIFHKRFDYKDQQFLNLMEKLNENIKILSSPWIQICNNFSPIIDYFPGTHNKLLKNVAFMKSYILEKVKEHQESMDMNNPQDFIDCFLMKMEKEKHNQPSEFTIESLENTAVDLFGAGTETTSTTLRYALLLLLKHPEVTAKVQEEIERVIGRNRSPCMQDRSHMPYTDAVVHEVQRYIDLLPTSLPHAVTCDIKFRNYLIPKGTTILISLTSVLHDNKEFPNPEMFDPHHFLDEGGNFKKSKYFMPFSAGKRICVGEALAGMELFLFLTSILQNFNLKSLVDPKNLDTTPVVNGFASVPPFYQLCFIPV
smiles,measurement,setting,value
CC(CC(C#N)(c1ccccc1)C(C)C)N(C)C (configuration not stated),Potency,[1],inactive
same,Potency,[2],inactive
same,Potency,[3],8.71 µM (active)
same,Potency,[4],inactive
CCOC(=O)N1CCC(n2c(=O)[nH]c3cc(Cl)ccc32)CC1,Potency,[1],inactive
same,Potency,[2],inactive
same,Potency,[4],11 µM (active)
Nc1ccc([N+](=O)[O-])c(C(F)(F)F)c1,Potency,[1],inactive
same,Potency,[2],inactive
same,Potency,[3],inactive
same,Potency,[4],inactive
OCCc1ccccc1,Potency,[1],inactive
same,Potency,[2],inactive
same,Potency,[4],inactive
COc1cc(C(=O)OC(COCCC(C)C)CN2CCOCC2)cc(OC)c1OC (configuration not stated),Potency,[1],inactive
same,Potency,[2],inactive
same,Potency,[3],inactive
same,Potency,[4],2.19 µM (active)
CC[N+](CC)(CC)CCOC(=O)C(C1CCCC1)C1CCCC1,Potency,[1],inactive
same,Potency,[2],inactive
same,Potency,[3],3.09 µM (active)
same,Potency,[4],inactive
CCCCCC(=O)O[C@]1(C(C)=O)CC[C@H]2[C@@H]3CCC4=CC(=O)CC[C@]4(C)[C@H]3CC[C@@]21C,Potency,[1],inactive
same,Potency,[2],inactive
same,Potency,[3],13.8 µM (active)
same,Potency,[4],4.9 µM (active)
C[N+]1(CC2COC(c3ccccc3)(c3ccccc3)O2)CCCCC1 (configuration not stated),Potency,[1],inactive
same,Potency,[2],inactive
same,Potency,[3],1.51 µM (active)
same,Potency,[4],inactive
Cc1cc(CCCOc2c(C)cc(-c3noc(C(F)(F)F)n3)cc2C)on1,Potency,[1],inactive
same,Potency,[2],inactive
same,Potency,[4],19.5 µM (active)
CN(CC1(C)CCCO1)S(=O)(=O)c1ccc(Cl)c(S(N)(=O)=O)c1 (configuration not stated),Potency,[1],inactive
same,Potency,[2],inactive
same,Potency,[3],inactive
same,Potency,[4],inactive
CC(C)(C)c1ccc(C(=O)CCCCl)cc1,Potency,[1],inactive
same,Potency,[2],inactive
same,Potency,[3],inactive
same,Potency,[4],inactive
CC(C)(Oc1ccc(Cl)cc1)C(=O)OCCCOC(=O)C(C)(C)Oc1ccc(Cl)cc1,Potency,[1],inactive
same,Potency,[2],inactive
same,Potency,[3],inactive
same,Potency,[4],7.76 µM (active)
CCOC(=O)NNc1ccc(N(CC)CC(C)O)nn1 (configuration not stated),Potency,[1],inactive
same,Potency,[2],inactive
same,Potency,[3],inactive
same,Potency,[4],inactive
CCCCCCCC(=O)[O-].CCCCCCCC(=O)[O-].[Zn+2],Potency,[1],inactive
same,Potency,[2],inactive
same,Potency,[4],inactive
CCCCCCCCCCCCCCCCCCN(C)C,Potency,[1],inactive
same,Potency,[2],inactive
same,Potency,[3],inactive
same,Potency,[4],inactive
Cc1ccccc1N1CCN(CCc2nnc3n2CCCC3)CC1,Potency,[1],inactive
same,Potency,[2],inactive
same,Potency,[3],13.8 µM (active)
same,Potency,[4],inactive
CN1[C@@H]2CC[C@H]1CC(NC(=O)n1c(=O)[nH]c3ccccc31)C2 (some centres not stated),Potency,[1],inactive
same,Potency,[2],inactive
same,Potency,[3],1.55 µM (active)
same,Potency,[4],inactive
CO[C@@H]1[C@@H](O[C@@H]2O[C@H](C)[C@@H](O[C@H]3C[C@@](C)(O)[C@@H](O)[C@H](C)O3)[C@H](N(C)C)[C@H]2O)[C@@H](CC=O)C[C@@H](C)[C@@H](O[C@@H]2CC[C@H](N(C)C)[C@@H](C)O2)/C=C/C=C/C[C@@H](C)OC(=O)C[C@H]1OC(C)=O,Potency,[1],inactive
same,Potency,[2],inactive
same,Potency,[3],inactive
same,Potency,[4],inactive
O=C(O)c1ccccc1Nc1cc(Cl)ccc1C(=O)O,Potency,[1],inactive
same,Potency,[2],inactive
same,Potency,[3],inactive
same,Potency,[4],inactive
CCOC(=O)C(=O)c1csc(NC=O)n1,Potency,[1],inactive
same,Potency,[2],inactive
same,Potency,[3],19.5 µM (active)
same,Potency,[4],inactive
CCc1cc2cc(OC)c(OC)cc2c(Cc2ccccc2)n1,Potency,[1],inactive
same,Potency,[2],inactive
same,Potency,[4],15.5 µM (active)
Cc1nc([N+](=O)[O-])cn1-c1ccc([N+](=O)[O-])cc1,Potency,[1],inactive
same,Potency,[2],inactive
same,Potency,[3],inactive
same,Potency,[4],inactive
C[C@H]1C[C@H]2[C@@H]3CCC4=CC(=O)C=C[C@]4(C)[C@H]3C(=O)C[C@]2(C)[C@@]1(O)C(=O)CO,Potency,[1],inactive
same,Potency,[2],inactive
same,Potency,[3],inactive
same,Potency,[4],15.1 µM (active)
CCC[C@H](N[C@@H](C)C(=O)N1[C@H](C(=O)O)C[C@@H]2CCCC[C@@H]21)C(=O)OCC,Potency,[1],inactive
same,Potency,[2],inactive
same,Potency,[3],inactive
same,Potency,[4],inactive
COc1ccccc1N1CCN(CC(O)COc2cc(OC)c(OC)c(OC)c2)CC1 (configuration not stated),Potency,[1],inactive
same,Potency,[2],inactive
same,Potency,[4],inactive
CC1CN(c2cc3c(cc2F)c(=O)c(C(=O)O)cn3-c2ccc(F)cc2F)CCN1 (configuration not stated),"activity change, negative = inhibition",[1],-17% [at 3.88 µM]
same,"% pathology change, negative = correction",[2],-2.29% [at 4.63 µM]
same,"activity change, negative = inhibition",[3],-0.861% [at 4.83 µM]
same,"activity change, negative = inhibition",[4],17.6% [at 4.83 µM]
O=C(O)c1[nH]n(-c2ccc(S(=O)(=O)O)cc2)c(=O)c1N=Nc1ccc(S(=O)(=O)O)cc1,Potency,[1],inactive
same,Potency,[2],inactive
same,Potency,[3],inactive
same,Potency,[4],inactive
Cc1cc(=O)oc2cc(O[C@@H]3SC[C@@H](O)[C@H](O)[C@H]3O)ccc12,Potency,[1],inactive
same,Potency,[3],inactive
same,Potency,[4],inactive
CCOC(=O)Cn1cccc1-c1nc(-c2ccc(OC)cc2)c(-c2ccc(OC)cc2)s1,Potency,[1],inactive
same,Potency,[3],inactive
